Out of some 48,000 compounds screened, about 13,000 (27%) showed an effect of 50% or more. The list shows a part of the results.
Test system: Wolbachia pipientis
Test: Anti-Wolbachia Cell-Based Screen
Format: functional
Parameters: scale not given: in the data most compounds retested in dose-response had high values
Conditions: 5 µM

Compared with `CCOC(=O)NCCC(=O)NCc1ccc(Oc2ccc(F)cc2)nc1`, `COc1ccc(CNC(=O)C2=NN(c3ccc(C)cc3)C(=O)CN2)cc1` is lower in “Percent Effect” value: -9.89% for the first, -36.41% for the second.

Compared with `OC(CNc1cncc(OCc2ccccc2)n1)c1ccco1` (stereo not drawn), `c1ccc(CN2Cc3ccnn3CC(COCc3cccnc3)C2)nc1` (stereo not drawn) is lower in “Percent Effect” value: 3.469% for the first, -0.5546% for the second.

Going from `COc1cc(C)ccc1OCC(=O)Nc1ccnc(OCCN(C)C)c1` to `CCCSc1nc(N)c(NC(=O)c2ccc(OC)c(OC)c2)c(=O)[nH]1`, the “Percent Effect” value falls from 10.45% to -5.573%.

Going from `CCn1c(CN(C)C)nnc1C1CCN(c2nccc(NC)n2)CC1` to `CCn1ccnc1CN1CCN(c2ccc3nnc(C)n3n2)CC1`, the “Percent Effect” value falls from -2.442% to -14.29%.

Compared with `Cc1cccc(C)c1CNC1(CCO)CCOCC1`, `Cc1cc(CCC(=O)N2CCOCC2)ccc1Br` is higher in “Percent Effect” value: 0.8259% for the first, 7.033% for the second.

First: CC(C)CCN1CCCC(Cn2cc(CCO)nn2)C1 (stereo not drawn)
Second: CN(c1ccccc1)c1ccc(CC2CCCN(CCO)C2)nn1 (stereo not drawn)
The “Percent Effect” value of the first is lower: -4.048% for the first, 94.33% for the second.

Compared with `COc1ccccc1CC1CCCN(CCC(N)=O)C1` (stereo not drawn), `NC(=O)C1CCCN(Cc2c(-c3ccco3)[nH]c3ncccc23)C1` (stereo not drawn) is higher in “Percent Effect” value: -12.09% for the first, -7.112% for the second.

Going from `Cc1ccc(N2CCCC(NC(=O)C(C)(C)C#N)C2=O)cc1` (stereo not drawn) to `Cc1csc(C2CCCN(C(=O)c3ccc(=O)n(C)n3)C2)n1` (stereo not drawn), the “Percent Effect” value rises from -7.395% to 3.739%.

First: CN(C)c1ncccc1CNC(=O)N1CCCC1CN1CCCCC1 (stereo not drawn)
Second: CNc1ncccc1CN1CCN(C)CC(C(=O)N(C)C)C1 (stereo not drawn)
The “Percent Effect” value of the first is lower: 7.687% for the first, 106.5% for the second.

Compared with `CN1CCN2CCN(Cc3ccccc3Cn3cccn3)CC2C1` (stereo not drawn), `CN1CCCN(C[C@H]2C[C@H](CO)CN(Cc3cccnc3N)C2)CC1` is lower in “Percent Effect” value: -0.2104% for the first, -5.741% for the second.

Going from `CNc1ncccc1CN1CCN(C(C)=O)CC(C(N)=O)C1` (stereo not drawn) to `CNc1ncccc1CN1CCN(C)CC(C(N)=O)C1` (stereo not drawn), the “Percent Effect” value falls from 106.9% to 105.8%.

Compared with `CC(C)Oc1ncccc1CNC(=O)N1CCC(C(N)=O)C1` (stereo not drawn), `N#Cc1cccnc1NCc1cccnc1N1CCC(C(N)=O)CC1` is higher in “Percent Effect” value: -8.219% for the first, -4.129% for the second.

First: CN(C)CCOCC1CN(C(=O)c2ccnnc2)Cc2ccnn2C1.O=C(O)C(F)(F)F.O=C(O)C(F)(F)F (stereo not drawn)
Second: O=C(Cc1cccnc1)N1CCCC2(CCN(C3CCOCC3)C2)C1.O=C(O)C(F)(F)F.O=C(O)C(F)(F)F (stereo not drawn)
The “Percent Effect” value of the first is higher: 5.316% for the first, 3.784% for the second.

First: CCn1cc2c(n1)C(COCC1CC1)CN(c1ccc(C)nn1)C2 (stereo not drawn)
Second: Cc1nnc2ccc(N3CCN(Cc4nccn4C)CC3)nn12
The “Percent Effect” value of the first is higher: 10.52% for the first, -5.258% for the second.

First: c1cc2nccc(CC3CCCN(Cc4ncc[nH]4)CC3)c2cn1 (stereo not drawn)
Second: O=CO.c1cc2nccc(CC3CCCN(Cc4c[nH]cn4)CC3)c2cn1 (stereo not drawn)
The “Percent Effect” value of the first is lower: 3.513% for the first, 92.48% for the second.

Compared with `Cn1ccnc1CN1CCC(CNS(=O)(=O)c2cccnc2)C1` (stereo not drawn), `Cn1ccnc1CN1CCCC(Cc2ccnc3ccncc23)CC1.O=CO` (stereo not drawn) is higher in “Percent Effect” value: 2.394% for the first, 122.1% for the second.

First: CS(=O)(=O)N1CCCC(Cc2ccnc3ccncc23)CC1 (stereo not drawn)
Second: CN1CCCC(Cc2ccnc3ccncc23)CC1 (stereo not drawn)
The “Percent Effect” value of the first is higher: 72.88% for the first, -6.52% for the second.

Going from `O=CO.c1cc2nccc(CC3CCCN(C4CCOCC4)CC3)c2cn1` (stereo not drawn) to `O=C(CC1CC1)N(Cc1cccnc1)CC1CCN(C2CCCC2)CC1`, the “Percent Effect” value falls from 113.5% to -16.06%.

Going from `O=C(NCCc1c[nH]cn1)C1CCCN(Cc2ccco2)C1` (stereo not drawn) to `COc1ccc(CCCC(=O)N2CCCC(n3cccn3)C2)cc1` (stereo not drawn), the “Percent Effect” value rises from -20.31% to 8.149%.

Going from `Cc1cccc(-c2nc(CN3CCn4c(nnc4C4CC4)C3)no2)c1` to `Cc1cc(CN2CCN(c3ccc4nncn4n3)CC2)no1`, the “Percent Effect” value rises from 0.9786% to 96.25%.

Compared with `Cc1nc(C2(NCc3c(C)nn(C)c3N3CCOCC3)CCC2)no1`, `Cc1cnc(C(=O)N2CCCC(c3c(C)c(=O)nc4n3CCC4)C2)cn1.Cl` (stereo not drawn) is higher in “Percent Effect” value: -14.17% for the first, 99.49% for the second.

First: Cc1cccc(CS(=O)(=O)Cc2ccn(C)c(=O)c2)c1
Second: O=S(=O)(CCc1ccccc1)Cc1nc(C2CC2)no1
The “Percent Effect” value of the first is lower: -8.677% for the first, 20.48% for the second.

Compared with `c1cn(CCNc2nc(NC3CC3)nc3c2CCNCC3)nn1`, `Cc1cnc(C(=O)N2CCCC(Cn3cc(C4CC4)nn3)C2)cn1` (stereo not drawn) is higher in “Percent Effect” value: -2.29% for the first, 1.892% for the second.

First: COc1ccc(N(c2ccccc2)c2ccc(C(=O)O)s2)cc1
Second: COc1ccc(N(c2ccc(C)cc2)c2ccc(C(=O)O)s2)cc1
The “Percent Effect” value of the first is lower: 119.4% for the first, 128.9% for the second.

Going from `COc1ccc(OC2CCN(C(=O)c3ccc(C(C)=O)s3)CC2)cc1` to `COc1ccc(N(c2ccc(OC)cc2)c2ccc(C(=O)O)s2)cc1`, the “Percent Effect” value rises from -8.42% to 99.84%.

First: CCN(C(=O)CN1CCCC1c1ccc(OC)cc1)c1ccccc1C (stereo not drawn)
Second: CCN(C(=O)CN1CCCC1c1ccc(OC)cc1)c1ccccc1 (stereo not drawn)
The “Percent Effect” value of the first is lower: 3.108% for the first, 3.138% for the second.

Going from `COc1cc(/C=C/c2ncc(C(=O)O)s2)cc(OC)c1` to `COc1ccc(C(C)Nc2ncc(C(N)=O)cc2Cl)c(OC)c1` (stereo not drawn), the “Percent Effect” value rises from 4.44% to 7.521%.

Compared with `CCOC(=O)N1CC2(CCNCC2)c2cc(Cl)ccc21.Cl`, `C[C@@H](N)C(=O)N1CC2(CCNCC2)c2cc(Cl)ccc21.Cl.Cl` is lower in “Percent Effect” value: 107.5% for the first, 85.61% for the second.

First: CC(=O)N1CC2(CCN(C(=O)CO)CC2)c2cc(C)ccc21
Second: CCC(=O)N1CCC2(CC1)CN(C(C)=O)c1ccc(C)cc12
The “Percent Effect” value of the first is lower: -15.84% for the first, 1.312% for the second.

First: Cl.O=C(c1ccccc1F)N1CC2(CCNCC2)c2cc(Cl)ccc21
Second: CN(C)C(=O)N1CC2(CCNCC2)c2cc(Cl)ccc21.Cl
The “Percent Effect” value of the first is higher: 106.3% for the first, -23.53% for the second.

Going from `O=C1CN(C(=O)c2cc(Cl)ccc2F)c2ccncc2N1` to `O=C1CN(C(=O)c2cc(Cl)ccc2F)c2ccccc2N1`, the “Percent Effect” value rises from -25.93% to 1.511%.

First: CC(C)C[C@H](N)C(=O)N1CC2(CCNCC2)c2cc(Cl)ccc21.Cl.Cl
Second: Cc1ccc2c(c1)C1(CCNCC1)CN2C(=O)C(C)C
The “Percent Effect” value of the first is higher: 115.3% for the first, -27.38% for the second.

First: Cc1ccc2c(c1)C1(CCN(S(C)(=O)=O)CC1)CN2C(=O)N(C)C
Second: Cc1ccc(CCC(=O)N2CCOCC2)cc1Cl
The “Percent Effect” value of the first is higher: 0.4399% for the first, -2.511% for the second.

Going from `CC(CO)(NC(=O)Nc1nnc(C(F)F)s1)C1CC1` (stereo not drawn) to `Cc1csc(CNCC2CCCN(C(=O)OC(C)(C)C)C2)n1` (stereo not drawn), the “Percent Effect” value rises from -2.731% to 11.13%.

Going from `CCc1ccc(C(C)NC(=O)CN(C)Cc2ccc(C)o2)cc1` (stereo not drawn) to `CCn1cnnc1CCNC(=O)C1COc2ccc(OC)cc2C1` (stereo not drawn), the “Percent Effect” value falls from 6.981% to 0.6591%.

First: O=C(O)c1ccccc1C1CCN(C2CCN(c3ccccc3)CC2)C1 (stereo not drawn)
Second: Cc1ccccc1N1CCCN(C(=O)CCc2cccnc2)CC1
The “Percent Effect” value of the first is lower: 1.292% for the first, 13.31% for the second.

First: Cc1csc(N2CCN(Cc3cnc(C)s3)CC2C)n1 (stereo not drawn)
Second: Cc1ncc(CN2CCN(c3ccc4nncn4n3)C(C)C2)s1 (stereo not drawn)
The “Percent Effect” value of the first is lower: -7.074% for the first, 100.4% for the second.

Compared with `Cc1cc(CN2CCN(c3ccc4nncn4n3)C(C)C2)no1` (stereo not drawn), `Cc1cc(CN2CCN(c3ccc4nncn4n3)C(C)C2)on1` (stereo not drawn) is higher in “Percent Effect” value: 0.8559% for the first, 105.9% for the second.

Going from `Cc1nc(CN2CCN(c3ccc4nncn4n3)C(C)C2)oc1C` (stereo not drawn) to `Cc1cnc(CN2CCN(c3ccc4nncn4n3)C(C)C2)cn1` (stereo not drawn), the “Percent Effect” value rises from 98.31% to 120.6%.

Going from `Cc1nc(CN2CCOC(c3ccc(Cl)cc3)C2)oc1C` (stereo not drawn) to `CS(=O)(=O)NCCN1CCSCC1c1ccc(Cl)cc1` (stereo not drawn), the “Percent Effect” value rises from -15.43% to 7.054%.

Compared with `Cc1ncc(CN2CCOC(CN(C)c3cccnn3)C2)s1` (stereo not drawn), `CC1CN(Cc2ccccn2)CCN1c1ccc2nncn2n1` (stereo not drawn) is higher in “Percent Effect” value: -7.672% for the first, 99.39% for the second.

Compared with `CC1(C)CN(C(=O)c2cnc(-c3ccccn3)nc2)CC[C@]1(C)O`, `CC1CN(CCc2ccccn2)CCN1c1ccc2nncn2n1` (stereo not drawn) is higher in “Percent Effect” value: -14.16% for the first, 129.7% for the second.

Compared with `CC(c1ccccc1F)N(C(=O)CSCC(N)=O)C1CC1` (stereo not drawn), `COc1ccc(CCC(=O)N2CCNCC2C(=O)N2CCCC2)cc1` (stereo not drawn) is higher in “Percent Effect” value: -1.119% for the first, 99.9% for the second.

Compared with `CCc1[nH]c2c(CNc3cncc(C(=O)N(C)C)n3)cc(C)cc2c1C`, `Cn1ccnc1SCc1nc(C(C)(C)NC(=O)OC(C)(C)C)no1` is higher in “Percent Effect” value: -3.475% for the first, 4.931% for the second.

Going from `c1ccc(CCN2CCN(c3ccc4nncn4n3)CC2)nc1` to `c1ccc(CN2CCN(c3ccc4nncn4n3)CC2)nc1`, the “Percent Effect” value rises from -2.088% to 81.68%.

First: CC1CN(CC2CCCCC2)CCN1c1ccc2nncn2n1 (stereo not drawn)
Second: CC1CN(CC2CCCC2)CCN1c1ccc2nncn2n1 (stereo not drawn)
The “Percent Effect” value of the first is lower: -9.658% for the first, -0.9162% for the second.

Compared with `N#Cc1ccc(N2CCN(c3ccc4nncn4n3)CC2)nc1`, `Cc1ccn(-c2ccc(N3CCN(Cc4ccccn4)CC3)nn2)n1` is lower in “Percent Effect” value: -1.975% for the first, -3.971% for the second.

Going from `Cc1cc(CN2CCN(CC(O)C(C)(C)C)CC2)no1` (stereo not drawn) to `Cc1nc(CN[C@H]2CCCN(C(=O)OC(C)(C)C)C2)cs1`, the “Percent Effect” value rises from -2.656% to 1.8%.

Compared with `Cc1nnc2ccc(N3CCN(CCc4ccccn4)CC3)nn12`, `CCOCCN1CCN(CCCc2nnnn2-c2ccccc2)CC1` is lower in “Percent Effect” value: 75.62% for the first, -8.911% for the second.

First: O=C(Nc1cnccn1)[C@H]1C[C@H]2OCC[C@H]2N(c2ncc(F)cn2)C1
Second: O=C(Nc1ccc(F)cc1)C1CNCCN1C(=O)CCc1cccnc1 (stereo not drawn)
The “Percent Effect” value of the first is higher: 2.565% for the first, -3.468% for the second.

Going from `CC1CN(CC(=O)N2CCCC2)CCN1c1ccc2nncn2n1` (stereo not drawn) to `Cc1c(C2CCCN(C(=O)c3ccn(C)n3)C2)n2c(nc1=O)CCC2` (stereo not drawn), the “Percent Effect” value rises from -2.378% to 88.69%.

First: CCCc1cc(N2CCCCC2Cn2cc(C)cn2)n2ncnc2n1 (stereo not drawn)
Second: Cc1c(C2CCCN(C(=O)C3CC3)C2)n2c(nc1=O)CCC2.Cl (stereo not drawn)
The “Percent Effect” value of the first is lower: -0.9521% for the first, 11.8% for the second.

Compared with `COc1ccc(C(=O)N2CCN(C(=O)CCCc3cn[nH]c3)CC2)cc1`, `COc1ccc(CCC(=O)N2CCNCC2C(=O)N2CCOCC2)cc1` (stereo not drawn) is higher in “Percent Effect” value: -2.583% for the first, 109% for the second.

Going from `O=C(C1CNCCN1C(=O)CCc1cccnc1)N1CCOCC1` (stereo not drawn) to `Cc1c(C2CCCN(C(=O)OC(C)(C)C)C2)n2c(nc1=O)CCC2` (stereo not drawn), the “Percent Effect” value rises from 99.11% to 101.7%.

From ChEMBL document CHEMBL3988442, “University of Dundee, Small-Polar-MMV Screening Library” (2021)
